{"source": "the supplement of paper PMC6992640"}
{"tested_on": "HCI01 (cells of a triple-negative basal-like breast cancer xenograft)", "test": "cell viability of combination (% of vehicle); higher = less cytotoxic", "conditions": "1 µM; 72 h; partner dose: 10 nM", "procedure": "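PDX cells were treated for 72 h with each drug at 1 µM plus afatinib (10 nM; 1 µM for WHIM30). Luciferase viability is expressed as percent of vehicle.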"}
{"molecule": "COc1ccc2c(O[C@H]3CC4C(=O)N(C)CCCC/C=C\\[C@H]5C[C@@]5(C(=O)NS(=O)(=O)C5CC5)NC(=O)[C@@H]4C3)cc(-c3nc(C(C)C)cs3)nc2c1C", "note": "(stereo partly drawn) [Simeprevir] + CN(C)C/C=C/C(=O)Nc1cc2c(Nc3ccc(F)c(Cl)c3)ncnc2cc1O[C@H]1CCOC1 [Afatinib]", "cell viability of combination": 53.9}
{"molecule": "CO[C@@]12[C@H](COC(N)=O)C3=C(C(=O)C(C)=C(N)C3=O)N1C[C@@H]1N[C@@H]12", "note": "[Mitomycin C] + CN(C)C/C=C/C(=O)Nc1cc2c(Nc3ccc(F)c(Cl)c3)ncnc2cc1O[C@H]1CCOC1 [Afatinib]", "cell viability of combination": 36}
{"molecule": "COc1cc2c(Oc3ccc4[nH]c(C)cc4c3F)ncnc2cc1OCCCN1CCCC1", "note": "[Cediranib (AZD217)] + CN(C)C/C=C/C(=O)Nc1cc2c(Nc3ccc(F)c(Cl)c3)ncnc2cc1O[C@H]1CCOC1 [Afatinib]", "cell viability of combination": 47.5}
{"molecule": "CC[C@H](C)[C@H]1O[C@]2(CC[C@@H]1C)C[C@@H]1C[C@@H](C/C=C(\\C)[C@@H](O[C@H]3C[C@H](OC)[C@@H](O[C@H]4C[C@H](OC)[C@@H](O)[C@H](C)O4)[C@H](C)O3)[C@@H](C)/C=C/C=C3\\CO[C@@H]4[C@H](O)C(C)=C[C@@H](C(=O)O1)[C@]34O)O2", "note": "[Ivermectin] + CN(C)C/C=C/C(=O)Nc1cc2c(Nc3ccc(F)c(Cl)c3)ncnc2cc1O[C@H]1CCOC1 [Afatinib]", "cell viability of combination": 46}
{"molecule": "Cc1c(-c2ccc(O)cc2)n(Cc2ccc(OCCN3CCCCCC3)cc2)c2ccc(O)cc12.Cl", "note": "[Bazedoxifene HCl] + CN(C)C/C=C/C(=O)Nc1cc2c(Nc3ccc(F)c(Cl)c3)ncnc2cc1O[C@H]1CCOC1 [Afatinib]", "cell viability of combination": 64.6}
{"molecule": "CCOc1cc2ncc(C#N)c(Nc3ccc(F)c(Cl)c3)c2cc1NC(=O)C=CCN(C)C", "note": "[Pelitinib (EKB-569)] + CN(C)C/C=C/C(=O)Nc1cc2c(Nc3ccc(F)c(Cl)c3)ncnc2cc1O[C@H]1CCOC1 [Afatinib]", "cell viability of combination": 72.1}
{"molecule": "COC(=O)NC(C(=O)NC(Cc1ccccc1)C(O)CN(Cc1ccc(-c2ccccn2)cc1)NC(=O)C(NC(=O)OC)C(C)(C)C)C(C)(C)C", "note": "(stereo not drawn) [Atazanavir] + CN(C)C/C=C/C(=O)Nc1cc2c(Nc3ccc(F)c(Cl)c3)ncnc2cc1O[C@H]1CCOC1 [Afatinib]", "cell viability of combination": 48.8}
{"molecule": "COc1cc2c(Nc3ccc(Br)cc3F)ncnc2cc1OCC1CCN(C)CC1", "note": "[Vandetanib (ZD6474)] + CN(C)C/C=C/C(=O)Nc1cc2c(Nc3ccc(F)c(Cl)c3)ncnc2cc1O[C@H]1CCOC1 [Afatinib]", "cell viability of combination": 47.3}
{"molecule": "COC(=O)c1ccc2c(c1)NC(=O)C2=C(Nc1ccc(N(C)C(=O)CN2CCN(C)CC2)cc1)c1ccccc1", "note": "[Nintedanib (BIBF 1120)] + CN(C)C/C=C/C(=O)Nc1cc2c(Nc3ccc(F)c(Cl)c3)ncnc2cc1O[C@H]1CCOC1 [Afatinib]", "cell viability of combination": 45}
{"molecule": "CCOc1nc2cccc(C(=O)OC(C)OC(=O)OC3CCCCC3)c2n1Cc1ccc(-c2ccccc2-c2nn[nH]n2)cc1", "note": "(stereo not drawn) [Candesartan Cilexetil] + CN(C)C/C=C/C(=O)Nc1cc2c(Nc3ccc(F)c(Cl)c3)ncnc2cc1O[C@H]1CCOC1 [Afatinib]", "cell viability of combination": 55.5}
{"molecule": "CC1(C)CCC(c2ccc(Cl)cc2)=C(CN2CCN(c3ccc(C(=O)NS(=O)(=O)c4ccc(NC(CCN5CCOCC5)CSc5ccccc5)c(S(=O)(=O)C(F)(F)F)c4)cc3)CC2)C1", "note": "(stereo not drawn) [ABT-263 (Navitoclax)] + CN(C)C/C=C/C(=O)Nc1cc2c(Nc3ccc(F)c(Cl)c3)ncnc2cc1O[C@H]1CCOC1 [Afatinib]", "cell viability of combination": 33}
{"molecule": "CCN(CC)CCNC(=O)c1c(C)[nH]c(C=C2C(=O)Nc3ccc(F)cc32)c1C", "note": "[Sunitinib] + CN(C)C/C=C/C(=O)Nc1cc2c(Nc3ccc(F)c(Cl)c3)ncnc2cc1O[C@H]1CCOC1 [Afatinib]", "cell viability of combination": 38.8}
{"molecule": "CC(C)c1nc(CN(C)C(=O)NC(C(=O)NC(Cc2ccccc2)CC(O)C(Cc2ccccc2)NC(=O)OCc2cncs2)C(C)C)cs1", "note": "(stereo not drawn) [Ritonavir] + CN(C)C/C=C/C(=O)Nc1cc2c(Nc3ccc(F)c(Cl)c3)ncnc2cc1O[C@H]1CCOC1 [Afatinib]", "cell viability of combination": 49.1}
